One assay concerns the target Albumin (Bos taurus) (UniProt P02769). Briefly: bovine serum albumin binders on microarray, profiling panel, artefact control for SMM control protein annotation, biochemical, small-molecule microarray, Alexa647 label, 635/667 nm fluorescence (AID 1118).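 Also: score merges 667 nm emission intensity and signal-to-noise per printed compound spot.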 To be noted: BSA-A647 binding, fluorescence 635 nm, higher = more signal.
Assay [1] is described as follows: small-molecule microarray binders of probe aXIP, primary screen, biochemical, NeuroSMM set, 635/667 nm fluorescence (AID 1119).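 Also: probe is the protein aXip251-270 applied at 1 µg/mL to compound-printed slides; binding of probe to printed compounds measured as 667 nm fluorescence plus signal to noise.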 To be noted: higher = more signal, called active from +8 up or from −8 down.
Assay [2] can be described thus: small-molecule binders of probe aNOTCH3, primary screen, biochemical, small-molecule microarray, 635/667 nm fluorescence (AID 1120).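 Also: probe is a biotin-tagged antibody raised against NOTCH3 rather than NOTCH3 protein; score merges spot fluorescence near 667 nm with spot signal to noise.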 The conditions noted are these: higher = more signal.
Assay [3] in a line: small-molecule binders of probe aNOTCH2, primary screen, biochemical, small-molecule microarray, 635/667 nm fluorescence (AID 1121).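 Also: score merges feature fluorescence read at 667 nm with its signal to noise.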 The conditions noted are these: higher = more signal.
For assay [4], the target named is Carbonic anhydrase 2 (Homo sapiens) (UniProt P00918). Briefly: CAII small-molecule binders, profiling panel, biochemical, small-molecule microarray, Alexa647-labelled CAII (AID 1122). To be noted: CAII-A647 binding fluorescence, higher = more signal.
Assay [5] can be described thus: COS7 lysate on small-molecule microarray, probe aHis, 635 nm (AID 1123).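 Also: z-score combines 667nm fluorescence intensity with signal-to-noise per printed compound spot.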 The conditions noted are these: COS7 cell lysate, fluorescence, higher = more signal.
Assay [6] is described as follows: compound binding in COS7 lysate, probe aLAP1, primary screen, cell lysate, small-molecule microarray (AID 1124).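 Also: lysate comes from COS7 cells expressing LAP1 and is applied at 0.3 µg/mL; score merges spot fluorescence near 667 nm with signal-to-noise over triplicate slides.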 To be noted: probe aLAP1, fluorescence, higher = more signal.
For a further assay, the system named is Sam68 (KHDRBS1). Briefly: Sam68 small-molecule binders, primary screen, biochemical, small-molecule microarray, 635 nm fluorescence (AID 1125).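 Also: score merges 667 nm channel intensity with signal to noise over triplicate slides.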 The conditions noted are these: small-molecule microarray binding, higher = more signal.
For assay [7], the system named is Chordin-like protein 2 (CHRDL2). Briefly: CHRDL2 small-molecule binders, primary screen, biochemical, small-molecule microarray, 635 nm fluorescence (AID 1126).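 Also: printed compound slides probed with Chrdl2 protein at 4 µg/mL for 1 h at 4 C; score merges 667 nm emission intensity with signal to noise over three replicate slides.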 The conditions noted are these: small-molecule microarray binding, fluorescence 635 nm; higher = more signal.
For assay [8], the target named is Concanavalin-A (Canavalia ensiformis) (UniProt P02866). Briefly: ConA small-molecule binders, primary screen, artefact control for SMM control protein annotation, biochemical, small-molecule microarray, Alexa647 label, 635 nm (AID 1127).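 Also: z combines 667 nm emission intensity with signal-to-noise across three replicate slides.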 To be noted: ConA-A647 binding fluorescence, higher = more signal.

Activity calls are given as the source filed them.

Concanavalin-A (Canavalia ensiformis), sequence (P02866 whole entry, looked up): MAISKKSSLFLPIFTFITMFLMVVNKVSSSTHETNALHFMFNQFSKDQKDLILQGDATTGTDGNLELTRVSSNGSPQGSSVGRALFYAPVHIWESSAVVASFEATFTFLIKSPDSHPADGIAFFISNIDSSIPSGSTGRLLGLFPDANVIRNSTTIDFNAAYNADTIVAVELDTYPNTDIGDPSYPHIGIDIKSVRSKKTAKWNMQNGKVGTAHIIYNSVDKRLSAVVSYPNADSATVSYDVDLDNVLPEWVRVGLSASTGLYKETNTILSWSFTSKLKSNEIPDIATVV
Albumin (Bos taurus), sequence (P02769 whole entry, looked up): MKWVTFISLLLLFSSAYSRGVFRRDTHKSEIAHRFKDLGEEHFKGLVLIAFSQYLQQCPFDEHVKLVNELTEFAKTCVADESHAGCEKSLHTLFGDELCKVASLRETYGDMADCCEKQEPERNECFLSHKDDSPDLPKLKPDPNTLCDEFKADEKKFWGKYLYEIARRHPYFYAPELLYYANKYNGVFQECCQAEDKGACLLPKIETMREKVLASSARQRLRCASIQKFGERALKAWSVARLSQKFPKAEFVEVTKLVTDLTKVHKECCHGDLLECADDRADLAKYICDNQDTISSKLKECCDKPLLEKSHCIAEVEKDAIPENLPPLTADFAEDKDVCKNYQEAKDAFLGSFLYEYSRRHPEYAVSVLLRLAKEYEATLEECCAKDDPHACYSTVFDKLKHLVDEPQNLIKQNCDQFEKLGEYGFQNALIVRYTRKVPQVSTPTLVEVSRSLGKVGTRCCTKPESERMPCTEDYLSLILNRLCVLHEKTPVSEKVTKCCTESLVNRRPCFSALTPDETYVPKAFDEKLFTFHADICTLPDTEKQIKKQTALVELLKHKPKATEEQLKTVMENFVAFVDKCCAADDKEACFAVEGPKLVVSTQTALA

Take `CC(C)=CCCC(C)=CC(O)C1C=CC2C(=O)NC(=O)C2N1Nc1ccccn1` (stereo not given): the composite z-score came to 0.408 with Albumin (Bos taurus); 0.254 in assay [2]; 0.0047 in [3]; 0.725 in [4]; 0.39 in [5]; 0.969 in assay [6]. In addition, the values for the composite z-score (in the assay on Sam68 (KHDRBS1); in assay [7]; in assay [8]) were 1.25, 1.43 and 0.932, respectively. Further, the composite Z-score in assay [1] is 0.992 (inactive).
Take `COc1ccc([Si](C)(C)[C@@H]2[C@@H](CC(=O)N3CCC[C@H]3CO)O[C@]3(C(=O)N(Cc4ccc(N5CCOC5=O)cc4)c4ccccc43)[C@H]2C)cc1`: the composite z-score in the assay with Albumin (Bos taurus) is 0.746; in [2] it was -0.0362; in assay [3] it was -0.136; in assay [4], 0.408; in assay [5], 1.02; in assay [6], 0.373. In addition, the composite z-score came to 1.31 in the assay on Sam68 (KHDRBS1), 0.509 in [7] and 0.884 in [8]. Further, the composite Z-score in assay [1] is 0.408 (inactive).
As for `CN(C)CCCC[C@@H]1NC(=O)[C@@H]2C[C@H](C(=O)NCCCCCCNC(=O)CS)[C@H](c3ccc(O)cc3)N2C1=O`, the composite z-score was -0.868 with Albumin (Bos taurus); -0.0682 in assay [2]; -0.112 in assay [3]; 0.538 in [4]; 1.06 in assay [5]; 0.338 in [6]. Moreover, the composite z-score was 0.952 in the assay with Sam68 (KHDRBS1), 1.15 in assay [7] and 1.08 in assay [8]. Moreover, the composite Z-score in [1] was 0.0804 (inactive).
On to `COC(=O)[C@@]1(Cc2ccc(OC)cc2)[C@H]2c3cc(C(=O)N4CCCC4)n(Cc4c(CO)[nH]cc(C)c4=O)c3C[C@H]2CN1C(=O)c1ccccc1`, for which the composite z-score in the assay with Albumin (Bos taurus) worked out at 1.01; in [2] it was 0.0296; in assay [3], 0.257; in [4], 0.751; in assay [5] it was 3.24; in [6], 1.32. Moreover, the composite z-score is 0.332 with Sam68 (KHDRBS1), -0.184 in [7] and 0.393 in [8]. For the same compound, the composite Z-score in assay [1] is -0.438 (inactive).
`C=CCOC(=O)[C@H]1[C@@H]2C(=O)O[C@@H](c3ccccc3)[C@@H](c3ccccc3)N2[C@@H](c2ccc(OCCOC(=O)[C@@H]3C[C@@H]4C(=O)N[C@@H](CCCCNC(C)=O)C(=O)N4[C@@H]3c3cccc(OCCO)c3)cc2)[C@]12C(=O)Nc1ccccc12`: the composite z-score is -0.623 in the assay with Albumin (Bos taurus); 0.116 in [2]; -0.0704 in assay [3]; 0.501 in assay [4]; 2.07 in assay [5]; 0.352 in [6]. Also, the composite z-score amounted to 1.29 in the assay on Sam68 (KHDRBS1), 0.751 in assay [7] and 1.2 in assay [8]. The composite Z-score in assay [1] is 1.36 (inactive).
For the compound `COc1cc(CO)cc(I)c1O[C@H]1C=C(C(=O)NCCO)C[C@@H]2O[C@H]12`, the composite z-score with Albumin (Bos taurus) was -0.39; in assay [2], -0.0311; in assay [3], -0.0596; in assay [4] it was 0.465; in [5], 1.07; in [6], 0.0543. Besides, the composite z-score came out at 1.3 in the assay with Sam68 (KHDRBS1), 1.36 in assay [7] and 1.01 in assay [8]. In addition, the composite Z-score in assay [1] is 1.49 (inactive).
In the case of `C=CCN1C(=O)[C@]2(O[C@H](CCn3cc([C@H](O)c4ccccc4)nn3)[C@@H]([Si](C)(C)c3ccc(OC)cc3)[C@@H]2C)c2cc(NC(=O)c3ccc(OC)cc3)ccc21`, the composite z-score with Albumin (Bos taurus) is 0.55; in [2] it was -0.0362; in assay [3], -0.135; in assay [4], 0.015; in [5] it was 1.02; in assay [6] it was -0.182. Also, the results for the composite z-score (with Sam68 (KHDRBS1); in [7]; in assay [8]) were 0.867, 0.334 and 0.543, respectively. Also, in [1], the composite Z-score was 0.24 (inactive).
On to `CC(C)C(O)C1C=CC2C(=O)NC(=O)C2N1Nc1ccccn1` (stereo not given), for which the composite z-score is 0.701 with Albumin (Bos taurus); -0.0044 in [2]; -0.0464 in assay [3]; 0.722 in [4]; 1.59 in assay [5]; 0.331 in [6]. The composite z-score with Sam68 (KHDRBS1) was 0.472; in [7], -0.369; in assay [8], 0.561. Further, the composite Z-score in assay [1] was 0.316 (inactive).
As for `CC(C)OC(=O)CC(=O)CC(O)c1cccc([N+](=O)[O-])c1` (stereo not given), the composite z-score with Albumin (Bos taurus) was 0.799; in assay [2], 0.241; in assay [3], -0.177; in [4] it was 0.633; in [5], 0.707; in [6] it was -0.107. Besides, the values for the composite z-score (in the assay on Sam68 (KHDRBS1); in assay [7]; in assay [8]) were 1.22, 0.01 and 0.828, respectively. In [1], the composite Z-score is -0.144 (inactive).
Regarding `COc1ccc([Si](C)(C)[C@H]2[C@H](CC(=O)N3Cc4ccccc4C[C@H]3CO)O[C@@]3(C(=O)N(c4ccccc4)c4ccccc43)[C@@H]2C)cc1`, the composite z-score was 0.622 in the assay with Albumin (Bos taurus); 0.204 in assay [2]; -0.126 in assay [3]; 0.306 in [4]; 0.994 in assay [5]; 0.374 in assay [6]. Further, the composite z-score with Sam68 (KHDRBS1) amounted to 1.29; in [7], 1.22; in [8], 1.09. Besides, in assay [1], the composite Z-score was 0.319 (inactive).
As to `C=C(CCCC)/C(=C/C[C@@H](OC(C)=O)c1ccc(CO)o1)c1cnc2ccccc2c1`, the composite z-score with Albumin (Bos taurus) was 0.333; in assay [2] it was 0.185; in assay [3] it was -0.0684; in assay [4] it was 0.476; in assay [5] it was 1.45; in [6], 1.17. For the same compound, the composite z-score in the assay with Sam68 (KHDRBS1) was 1.3; in assay [7] it was 1.03; in assay [8], 0.875. In addition, the composite Z-score in [1] was -0.117 (inactive).
Turning to `CCCC[C@H]1OB(O)C[C@H]2C1=C(COc1ccccc1)C[C@H]1C(=O)C=CC(=O)[C@H]12`, the composite z-score in the assay with Albumin (Bos taurus) is -0.339; in [2] it was -0.0333; in [3] it was -0.0942; in assay [4], -0.173; in assay [5] it was -0.145; in [6], -0.317. Further, the composite z-score in the assay with Sam68 (KHDRBS1) was found to be 0.564; in assay [7] it was 0.647; in [8] it was 0.315. Further, the composite Z-score in [1] is 0.229 (inactive).
As to `O=C1c2ccccc2[C@@]2(Cc3ccccc3N(Cc3ccccc3)C2=O)[C@H](c2ccc(CO)cc2)N1Cc1ccccc1Cl`, the composite z-score is 0.705 with Albumin (Bos taurus); -0.279 in [2]; -0.171 in assay [3]; -0.391 in assay [4]; -0.222 in assay [5]; 0.147 in assay [6]. In addition, the composite z-score with Sam68 (KHDRBS1) was -0.633; in assay [7], -0.688; in assay [8] it was -0.709. In addition, the composite Z-score in [1] was 0.0507 (inactive).

The values above are taken from PubChem BioAssay.
